Experimental data published in PubChem BioAssay (NCATS).
“And” between values parts separate entries of the source, which are not always exact repeats. Equal entries are not always repeated. Records with an inconclusive call do not appear. The source made the active and inactive calls. Calls follow the shape of the full dose curve. Bridge positions count the residues as written; N and C are the ends. Square brackets hold non-standard residues; d marks the D form. Peptide text beside a SMILES is read from it. Orn = NCCC[CH](N)C(=O)O; Mpa = O=C(O)CCS

Columns and labels:
[1] = Primary qHTS for inhibitors of SARS-S pseudo-typed particle cell entry (AID 1479145); settings: outcome: dose series up to 57.1 µM unless noted; also: nearly all actives have a fitted effect of over 45% in size; as to activity change, negative = inhibition: % is scaled to controls: 0 for no effect and ±100 for the full control effect
[2] = Primary qHTS for Huh7 cytotoxicity: counterscreen for inhibitors of MERS-S pseudotyped particle cell entry (AID 1479147); settings: outcome: dose series up to 57.1 µM unless noted; as to activity change, negative = cytotoxicity: % is scaled to controls: 0 for no effect and ±100 for the full control effect
[3] = Primary qHTS for inhibitors of MERS-S pseudo-typed particle cell entry (AID 1479149); settings: outcome: dose series up to 57.1 µM unless noted; also: nearly all actives have a fitted effect of over 60% in size
[4] = Primary qHTS for Vero E6 cytotoxicity: counterscreen for inhibitors of SARS-S pseudo-typed particle cell entry (AID 1479150); settings: outcome: dose series up to 57.1 µM unless noted; as to activity change, negative = cytotoxicity: % is scaled to controls: 0 for no effect and ±100 for the full control effect
[5] = Cytotoxicity counterscreen for inhibitors of SARS-CoV-2 cell entry (AID 1645845); settings: outcome: dose series up to 57.1 µM unless noted; also: nearly all actives have a fitted effect of over 50% in size; as to activity change, negative = cytotoxicity: % is scaled to controls: 0 for no effect and ±100 for the full control effect
In short: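 48 h compound treatment (after 1 h preincubation), HEK293-ACE2 cells, 37 C/5% CO2; ATP luminescence endpoint; normalized to cell wells and media blanks.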

[6] = Primary qHTS to identify inhibitors of SARS-CoV-2 cell entry (AID 1645846); settings: SARS-CoV-2 pseudovirus cell entry assay, luminescence; activity change, negative = inhibition: at 57.1 µM (top of the series) unless noted; also: nearly all actives have a fitted effect of over 45% in size
In short: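 Inhibition of spike-mediated entry was scored in human ACE2-transfected Expi293F cells. Particles were MLV-pseudotyped with Wuhan-Hu-1 S carrying a 19-aa C-terminal deletion; signal was luciferase after two days, scaled between spike PP and fusion-protein-free PP.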

CC(C)(C)C(=O)OCC(=O)[C@H]1CC[C@H]2[C@@H]3CCC4=CC(=O)CC[C@]4(C)[C@H]3CC[C@]12C
inactive: Potency [1] | Potency [2] | Potency [3] | Potency [4] | Potency [5]
-13%: activity change, negative = inhibition [6]

CCCCCCCCCCCCCCCCCC(=O)[O][Al]
inactive: activity change, negative = inhibition [1] -36% [at 5.34 µM] | activity change, negative = cytotoxicity [2] -3.61% [at 5.34 µM] | outcome [3] inactive [at 5.34 µM] | activity change, negative = cytotoxicity [4] -0.388% [at 5.34 µM] | activity change, negative = cytotoxicity [5] 0.759% [at 5.25 µM] | outcome [6] inactive [at 5.25 µM]

OC[C@H]1OC(O)C[C@@H](O)[C@@H]1O (some centres not stated)
-11.1%: activity change, negative = inhibition [6]
inactive: Potency [1] | Potency [2] | Potency [3] | Potency [4] | Potency [5]

CC(=O)OCC1=C(C(=O)O)N2C(=O)[C@@H](NC(=O)CC#N)[C@H]2SC1
inactive: Potency [1] | Potency [2] | Potency [3] | Potency [4] | Potency [5] | Potency [6]

CC(=O)NC(C=O)C(O)C(O)[C@H](O)CO (some centres not stated)
inactive: Potency [1] | Potency [2] | Potency [3] | Potency [4] | Potency [5]
-0.156%: activity change, negative = inhibition [6]

CN1C(=O)[C@]23C[C@H]4C(C)(C)[C@]5(CNc6c5ccc5c6OC=CC(C)(C)O5)C[C@@]41CN2CC[C@@]3(C)O
inactive: Potency [1] | Potency [2] | Potency [3] | Potency [4] | Potency [5] | Potency [6]

CCCCCCCCCCCCCCCCCC(=O)OCC(C)O (configuration not stated)
inactive: Potency [1] | Potency [2] | Potency [3] | Potency [4] | Potency [5]
-21% [at 114 µM]: activity change, negative = inhibition [6]

C[N+](C)(CCCCCC[N+](C)(C)C1c2ccccc2-c2ccccc21)C1c2ccccc2-c2ccccc21
inactive: Potency [1] | Potency [2] | Potency [3] | Potency [4] | Potency [5]
-0.342%: activity change, negative = inhibition [6]

CCC(=O)O[C@]1(C(=O)COC(C)=O)CC[C@H]2[C@@H]3C[C@H](C)C4=CC(=O)C=C[C@]4(C)[C@H]3[C@@H](O)C[C@@]21C
-17.7%: activity change, negative = inhibition [6]
inactive: Potency [1] | Potency [2] | Potency [3] | Potency [4] | Potency [5]

Cc1ccc(/C=C2\C(=O)C3(C)CCC2C3(C)C)cc1 (configuration not stated)
inactive: Potency [1] | Potency [2] | Potency [3] | Potency [4] | Potency [5] | Potency [6]

COC(=O)CCC(=O)CN
inactive: Potency [1] | Potency [2] | Potency [3] | Potency [4] | Potency [5] | Potency [6]

CC1(C)S[C@@H]2[C@@H](N3C(=O)[C@@H](c4ccccc4)NC3(C)C)C(=O)N2[C@H]1C(=O)O
-21.4%: activity change, negative = inhibition [6]
inactive: Potency [1] | Potency [2] | Potency [3] | Potency [4] | Potency [5]

CCCC[C@H](C)C[C@H](O)/C=C/[C@H]1[C@H](O)CC(=O)[C@@H]1CCCC/C=C/C(=O)O
-18.9%: activity change, negative = inhibition [6]
inactive: Potency [1] | Potency [2] | Potency [3] | Potency [4] | Potency [5]

CC1(C)S[C@H]2[C@H](NC(=O)[C@@H](N)c3ccc(O)cc3)C(=O)N2[C@H]1C(=O)O
inactive: Potency [1] | Potency [2] | Potency [3] | Potency [4] | Potency [5]
-1.08% and -18.3%: activity change, negative = inhibition [6]

C=CCN1CC[C@]23c4c5ccc(O)c4O[C@H]2[C@@H](OCCOCCOCCOCCOCCOCCOCCOC)CC[C@@]3(O)[C@H]1C5
inactive: Potency [1] | Potency [2] | Potency [3] | Potency [4] | Potency [5]
-22.8%: activity change, negative = inhibition [6]

O=C1O[C@H]2[C@H](OC(O)[C@@H]2O)[C@@H]1O (some centres not stated)
inactive: Potency [1] | Potency [2] | Potency [3] | Potency [4] | Potency [5] | Potency [6]

CC(/C=C1\SC(=S)N(CC(=O)O)C1=O)=C\c1ccccc1
inactive: Potency [1] | Potency [2] | Potency [3] | Potency [4] | Potency [5] | Potency [6]

CCNC(=O)CCC/C=C\C[C@@H]1[C@@H](/C=C/[C@@H](O)CCc2ccccc2)[C@H](O)C[C@@H]1O
-19.7%: activity change, negative = inhibition [6]
inactive: Potency [1] | Potency [2] | Potency [3] | Potency [4] | Potency [5]

CC(OC(=O)OC1CCCCC1)OC(=O)C1=C(CSc2nnnn2CCN(C)C)CS[C@@H]2[C@H](NC(=O)Cc3csc(N)n3)C(=O)N12 (some centres not stated)
inactive: Potency [1] | Potency [2] | Potency [3] | Potency [4] | Potency [5]
-37%: activity change, negative = inhibition [6]

CCOc1ccc(CC2NC(=O)CCSSCC(C(=O)N3CCCC3C(=O)NC(CCCN)C(=O)NCC(N)=O)NC(=O)C(CC(N)=O)NC(=O)C(C(C)O)NC(=O)C(C(C)CC)NC2=O)cc1 (configuration not stated) ([Mpa]Y(Et)ITNCP[Orn]G-NH2; disulfide 1-6; configuration not given here)
-38.4%: activity change, negative = inhibition [6]
inactive: Potency [1] | Potency [2] | Potency [3] | Potency [4] | Potency [5]

CO/N=C(/C(=O)N[C@@H]1C(=O)N2C(C(=O)O)=CCS[C@H]12)c1csc(N)n1
-20.9%: activity change, negative = inhibition [6]
inactive: Potency [1] | Potency [2] | Potency [3] | Potency [4] | Potency [5]

Cn1c(=O)cc(N2CCCC(N)C2)n(Cc2ccccc2C#N)c1=O (configuration not stated)
inactive: Potency [1] | Potency [2] | Potency [3] | Potency [4] | Potency [5]
-28.9%: activity change, negative = inhibition [6]
